High-throughput results from PubChem BioAssay.
SW480 rereplic = inducers of DNA re-replication in SW480 colon cancer cells; SW480 DNA re-replication, Hoechst DNA content imaging, 48 h; Potency, µM (series often up to 46.1 µM), for the others: at the top dose re-replication activation, most hits filed as activators; 340,000 tested, 1.8% active; AID 624297; further: potency means the concentration at half of the fitted maximal effect; % of control where 0% means no effect; nearly all actives have a fitted effect of over 55% in size
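Image-based read-out: total Hoechst fluorescence of nuclei (405 nm excitation, 500-530 nm emission), with hits raising the fraction of high-intensity nuclei. SW480 colon cells incubated 48 hr with compounds at 37 C.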
KB-3-1 cytotox = KB-3-1 parental cell cytotoxicity. KB-3-1 viability, CellTiter-Glo ATP luminescence, 72 h. Potency, µM (titrated, usually from 46.1 µM), most hits filed as cytotoxic. 400,000 tested, 1.4% active. AID 1347075; further: potency means the concentration at half of the fitted maximal effect; on the % scale 0 is the no-effect control and ±100 the full control effect; nearly all actives have a fitted effect of over 60% in size
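Multi-concentration cytotoxicity screen in KB-3-1 cells grown in DMEM lacking phenol red with 10% FBS. After 72 h at 37 °C with compound, ATP-dependent luminescence was recorded.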
DRD3 antagonist = blocks the human D3 dopamine receptor. 360,000 tested, 2.5% active. D3R cells, DiscoveRx beta-arrestin luminescence, antagonist mode; hits give low values. P35462. max response, negative = inhibition, %; in the data active means max response below about -50%; inconclusive means no clear call, values can overlap the other calls; further: on the % scale 0 is the no-effect control and ±100 the full control effect
Target sequence (P35462 whole entry, looked up): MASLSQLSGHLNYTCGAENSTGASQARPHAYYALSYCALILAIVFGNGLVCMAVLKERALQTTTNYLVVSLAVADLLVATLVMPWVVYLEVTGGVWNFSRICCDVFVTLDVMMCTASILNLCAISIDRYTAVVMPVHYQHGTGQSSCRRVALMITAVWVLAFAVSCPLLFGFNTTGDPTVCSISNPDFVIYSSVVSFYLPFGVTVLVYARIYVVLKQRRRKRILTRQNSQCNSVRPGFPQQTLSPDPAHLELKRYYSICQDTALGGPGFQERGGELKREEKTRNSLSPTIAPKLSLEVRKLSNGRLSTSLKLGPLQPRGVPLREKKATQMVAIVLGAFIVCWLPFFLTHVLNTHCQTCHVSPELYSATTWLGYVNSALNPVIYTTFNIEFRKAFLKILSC
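Cells plated overnight at 1500 cells/well, then exposed to library compounds with dopamine controls for 90 minutes at 37 degrees C. DiscoveRx reagent added for 30–60 minutes at room temperature; luminescence read, quantitative HTS format.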
D3 ag = activates the human D3 dopamine receptor; P35462; D3R DiscoveRx beta-arrestin cells, luminescence, 90 min; max activation, %; 410,000 tested, 0.58% active; AID 652048; in the data active means max activation above about 30%; further: 0% is about no effect
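Agonist-mode cell screen: cells plated at 1500/well and incubated overnight at 37 °C, then exposed to library compounds for 90 min at 37 °C. Detection reagent was added for 30–60 min at room temperature, and luminescence was read.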
KB-V1 MDR tox = kills drug-selected multidrug resistant KB-V1 cells; AID 1347076; Potency, µM (doses to about 46.1 µM), usual class: cytotoxic; KB-V1 MDR cells viability, CellTiter-Glo, 72 h; 400,000 tested, 3.4% active; further: potency means the concentration at half of the fitted maximal effect; on the % scale 0 is the no-effect control and ±100 the full control effect; nearly all actives have a fitted effect of over 60% in size
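KB-V1 MDR subline cells in DMEM (phenol-red free, 10% FBS) exposed to compounds in qHTS concentration series for 72 h at 37 degrees C. Viability read by CellTiter-Glo luminescence; concentration-effect curves fitted after normalization and correction.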
MCF10A rereplic = DNA re-replication induction in MCF 10a cells | MCF 10A DNA re-replication, Hoechst nuclear intensity, 48 h | Potency, µM (series often up to 46.1 µM), without a hit: at the top dose activity, positive = re-replication, usual class: activators | 350,000 tested, 2.9% active | AID 624296; further: potency means the concentration at half of the fitted maximal effect; % of control where 0% means no effect; nearly all actives have a fitted effect of over 50% in size
* marks the source's active call; other numbers are inactive results; i = inactive; ? = inconclusive; . = no result given; [ ] = another dose, or the depositor's remark. Only some compounds are listed: those with a hit (about 8.9% of all), similar ones and a draw of the others. Unless noted, the call rests on the fitted dose curve; in most records, active means well fitted curve in the direction sought with a large enough effect; inconclusive means small, poorly fitted or top-dose-only effect, or another doubt; inactive means no such curve, though single readings can be large; an effect the other way counts as inactive or inconclusive.

SMILES	SW480 rereplic	KB-3-1 cytotox	DRD3 antagonist	D3 ag	KB-V1 MDR tox	MCF10A rereplic
Cc1cccc(NC(=O)CSc2c(C)cnc3c2c(=O)n(C)c(=O)n3C)c1C	.	i	.	5	i	.
COc1cccc2cc(C(=O)N3CCc4ccccc4C3)c(=O)oc12	-5%	i	2	-6	i	-1%
O=C(O)c1cc2cccc(S(=O)(=O)N3CCOCC3)c2cc1O	-2%	i	-54*	12	i	0%
COc1ccc(NCc2nc3ccccc3n2CCOc2ccc(C)cc2)cc1	4%	?	-52*	5	?	21µM*
CC1CCCN(CCS(=O)(=O)c2ccccc2)C1 (stereo not drawn)	6%	i	-20	-15	i	12%
CCCC1=C/C(=C/c2ccc(-c3ccccc3OC)o2)C(=O)O1	23µM*	i	2	-4	i	10µM*
CC(OCC(O)CNCC1COc2ccccc2O1)c1ccc(Cl)cc1 (stereo not drawn)	-5%	i	-68*	-3	?	?
COc1ccc2nccc(/C=C/c3ccnc4ccc(OC)cc34)c2c1	23µM*	i	18	7	i	15µM*
CCC(=O)NC(Nc1sc2c(c1C(=O)OC)CCCC2)(C(F)(F)F)C(F)(F)F	0%	i	-9	3	?	5%
NC(=O)C1CCN(C(=S)c2ccc(-c3ccc(Br)cc3)o2)CC1	-2%	i	0	-5	i	0%
Cc1cccc(-c2nc(C)c(CCNC(=O)C(=O)Nc3cccc(Cl)c3C)s2)c1	.	i	.	4	i	.
Clc1cccc(Cl)c1Cn1cnc(=NCc2ccco2)c2[nH]cnc21	9%	i	-6	-6	8.2µM*	?
CCCCc1c(-c2cccc(OC)c2)ncn1CCc1ccccc1OC	.	?	44	6	12µM*	.
COc1ccc(Nc2nc3[nH]c(=O)cc(O)c3s2)cc1	2%	i	3	0	i	16%
CC(=O)Nc1nc(N2C(=O)c3ccccc3C2=O)n(-c2ccccc2)n1	3%	i	-63*	-1	i	1%
Cc1ccc(N2CC(NC(=O)c3cc4ccccc4o3)CC2=O)cc1C (stereo not drawn)	.	.	.	8	.	.
O=C(CSc1nc2scc(-c3ccco3)c2c(=O)n1-c1ccccc1)N1CCOCC1	2%	i	12	31*	i	?
CCC(Cn1nnc2ccccc2c1=O)NC(=O)Nc1cccc(Cl)c1 (stereo not drawn)	.	.	.	8	.	.
Cn1ncc2c(N3CCN(c4ccc(Cl)c(Cl)c4)CC3)ncnc21	-4%	i	4	-4	2.3µM*	11%
Cc1ccc(NC(=O)CSc2nc(=O)n(CCCN3CCOCC3)c3c2CCCC3)cc1	?	i	15	-4	i	-2%
O=S(=O)(Nc1nc2ccccc2[nH]1)c1ccc(Cl)cc1	-7%	i	-22	-6	?	0%
Cn1cc(C(F)(F)F)nc1-c1ccc(OCC(O)CNCCOc2ccc(O)c(C(N)=O)c2)cc1 (stereo not drawn)	-11%	i	-4	101*	i	?
Cn1c(=O)cc(SCC(=O)NCc2ccc(F)cc2)c2ccc(Cl)cc21	.	i	.	-1	i	.
COc1ccc(-c2noc(CSc3nnc(-c4ccncc4)n3-c3ccccc3)n2)cc1	.	i	.	6	i	.
N#Cc1nc(-c2ccc(OCc3ccc(Cl)cc3)cc2)oc1N1CCC(C(N)=O)CC1	-5%	i	-18	-11	?	?
SMILES	SW480 rereplic	KB-3-1 cytotox	DRD3 antagonist	D3 ag	KB-V1 MDR tox	MCF10A rereplic
Cc1ccc(Cl)cc1N1CCN(C(=O)c2ccc(CS(=O)(=O)c3ccc(Br)cc3)o2)CC1	.	?	.	-9	i	.
COc1cc(C2Sc3ccccc3NC3=C2C(=O)OC3)cc(OC)c1OC (stereo not drawn)	?	23µM*	-11	-3	i	?
COCCNC(=O)c1cccc(OC2CCN(C(C)COc3ccccc3)CC2)c1 (stereo not drawn)	-34%	i	-22	-16	i	1.8µM*
CCN(CC)C(=O)c1ccc2c(c1)N(Cc1ccc(C(F)(F)F)cc1)C(=O)c1ccccc1S2	.	i	.	-14	i	.
CCCCNC(=O)c1c(C)oc2ncn(CC(C)C)c(=O)c12	.	i	.	1	i	.
COc1cc(C2=NOC(C(=O)NCc3cccs3)C2)cc(OC)c1OC (stereo not drawn)	6.5µM*	2.1µM*	-17	-2	2.6µM*	10µM*
COc1cc(OC)c(/C=C/c2ccc3ccccc3[n+]2C)c(OC)c1	.	0.73µM*	.	.	i	.
CC(C)c1ccc(NC(=O)c2cccc3c2C(=O)N(C2CCCCC2)C3)cc1	.	i	.	3	i	.
CC1CCCN(CCCNC(=O)c2ccc3c(c2)N(Cc2cccc(Cl)c2)C(=O)c2ccccc2S3=O)C1 (stereo not drawn)	.	i	-117*	-10	i	.
Cc1ccccc1CN1CCC(n2nccc2NC(=O)CCCc2ccccc2)CC1	-14%	i	-80*	-3	i	12%
Nc1[nH]c(=S)nc2nnsc12	.	?	.	.	i	.
O=C(c1ccc(F)cc1)N1CCC(c2nc(-c3ccc(S(=O)(=O)N4CCCC4)cc3)no2)CC1	.	.	.	5	.	.
CC(C)NC(=O)CN1CCN(C(=O)c2ccc3oc(CCCc4ccccc4)nc3c2)CC1	20%	i	14	4	?	2%
O=C(C1CCC(CNS(=O)(=O)c2cccc3nsnc23)CC1)N1CC=C(c2ccccc2)CC1 (stereo not drawn)	-6%	?	179	60*	i	13%
CCOc1ccc(NC(=O)Cn2cc(C(=O)c3ccc(CC)cc3)c(=O)c3cc(C)ccc32)cc1	.	i	.	0	i	.
CC(C)Cn1c(SCC(=O)N2CCCc3ccccc32)nc2ccccc2c1=O	?	i	20	3	?	21µM*
Cc1ccc(C2(C)NC(=O)N(CC(=O)Nc3ccc(-c4nc5ccc(C)cc5s4)cc3)C2=O)cc1 (stereo not drawn)	636%	i	1	10	i	18µM*
